Test results as given in PubChem BioAssay.
Active and inactive are the calls of the source.

Experiments:
[1] = tested on: PRMT1 (protein arginine N-methyltransferase 1); assay: PRMT1 binders on small-molecule microarrays, primary screen, biochemical, small-molecule microarray, 635 nm fluorescence (AID 1088); settings: small-molecule microarray binding, higher = more signal;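 further: binding of Prmt1 protein to compounds spotted on small-molecule microarray slides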
[2] = yeast growth modulation, basal conditions, primary screen, YJM789 clinical isolate, OD600, 24 h (AID 1089);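 further: growth of clinical yeast isolate S. cerevisiae YJM 789 seeded 1000 cells per well; test concentration not given here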; settings: S. cerevisiae YJM789 growth, higher = more signal, called active from +8 up or from −8 down
[3] = fission yeast growth modulation, primary screen, strain 972, OD600, 24 h, no modulator (AID 1090);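 further: basal condition with compound alone and no growth modifier present; test concentration not given here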; settings: S. pombe 972 growth, higher = more signal, called active from +8 up or from −8 down
[4] = S. cerevisiae growth modulation with rapamycin, primary screen, strain BY4716, OD600, 96 h (AID 1091); settings: higher = more signal, called active from +8 up or from −8 down; further: test concentration not given here
[5] = molecular target: Torsin-1A-interacting protein 2 (Homo sapiens) (UniProt Q8NFQ8); assay: LULL1 binders on small-molecule microarray, primary screen, cell lysate, human LULL1 lysate, 635/667 nm fluorescence (AID 1092); settings: hLULL1 lysate binding, 635 nm fluorescence, higher = more signal;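 further: probe is lysate of COS7 cells overexpressing human LULL1; score merges per-feature 667 nm fluorescence with signal-to-noise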
[6] = E. coli growth modulation, two-sided OD650, primary screen, E. coli filamentation project, strain DRC41, 24 h (AID 1093); settings: OD650, 24 h, higher = more signal, called active from +8 up or from −8 down;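 further: MC1000 strain lacking acrAB efflux and sulA so SOS filamentation is blocked; test concentration not given here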
[7] = small-molecule microarray binders of probe aLefty2, primary screen, biochemical, biotinylated probe, 635/667 nm fluorescence (AID 1094); settings: higher = more signal;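 further: score merges spot fluorescence near 667 nm with spot signal-to-noise ratio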
[8] = tested on: Noggin (protein binding on small-molecule microarray); assay: Noggin binders on small-molecule microarray, primary screen, biochemical, 635/667 nm fluorescence (AID 1095); settings: 635 nm fluorescence, higher = more signal;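 further: score merges 667 nm feature fluorescence with signal to noise over triplicate slides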
[9] = molecular target: Neurogenic locus notch homolog protein 3 (Homo sapiens) (UniProt Q9UM47); assay: NOTCH3 binders on small-molecule microarray, primary screen, biochemical, 635/667 nm fluorescence (AID 1096); settings: NOTCH3 binding, 635 nm fluorescence, higher = more signal
[10] = small-molecule microarray binders of probe aEGFR, primary screen, biochemical, biotinylated probe, 635/667 nm fluorescence (AID 1097); settings: higher = more signal;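 further: probe is a biotinylated anti-EGFR antibody binding compounds printed on slides; score combines fluorescence near 667 nm and signal to noise of each spot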
[11] = tested on: Plasmodium falciparum Sir2 (PF13_0152, Sir2A); assay: pfSir2 binders on small-molecule microarrays, primary screen, biochemical, small-molecule microarray, 635 nm fluorescence (AID 1098); settings: small-molecule microarray binding, fluorescence 635 nm; higher = more signal;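 further: score merges spot fluorescence intensity with its signal-to-noise ratio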
[12] = small-molecule microarray binders of probe aDKK1, primary screen, biochemical, biotinylated probe, 635/667 nm fluorescence (AID 1099); settings: higher = more signal;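 further: score merges 667nm spot fluorescence with signal to noise across triplicate slides; reference of the scale not given here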
[13] = small-molecule microarray binders of probe aCHRDL2, primary screen, biochemical, biotinylated probe, 635/667 nm fluorescence (AID 1100); settings: higher = more signal
[14] = splicing luciferase reporter signal modulators, primary screen, spliceosome inhibition project, cell-based, HEK293, splice +/- reporter (AID 1101); settings: luminescence, 24 h, higher = more signal, called active from +8 up or from −8 down;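 further: HEK293 cells carrying a splicing-competent luciferase reporter gene; test concentration not given here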
[15] = molecular target: Fibroblast growth factor 10 (Homo sapiens) (UniProt O15520); assay: FGF10 binders on small-molecule microarrays, primary screen, biochemical, small-molecule microarray, 635 nm fluorescence (AID 1102); settings: FGF10 binding, fluorescence 635 nm, higher = more signal
[16] = tested on: glycogen synthase kinase-3 (GSK3A per assay name; protocol says GSK3B); assay: GSK3 binders on small-molecule microarrays, primary screen, biochemical, small-molecule microarray, 635 nm fluorescence, GSK3A (AID 1103); settings: small-molecule microarray binding, fluorescence 635 nm; higher = more signal; further: the record names both GSK3A and GSK3B
[17] = molecular target: Epidermal growth factor receptor (Homo sapiens) (UniProt P00533); assay: EGFR binders on small-molecule microarrays, primary screen, biochemical, small-molecule microarray, 635 nm fluorescence (AID 1104); settings: EGFR binding, higher = more signal;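 further: score merges 667 nm emission intensity with spot signal to noise over triplicate slides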
[18] = molecular target: Follistatin-related protein 3 (Homo sapiens) (UniProt O95633); assay: FSTL3 binders on small-molecule microarrays, primary screen, biochemical, small-molecule microarray, 635 nm fluorescence (AID 1105); settings: FSTL3 binding, higher = more signal;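 further: score merges emission near 667 nm and signal to noise per printed spot across three slides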
[19] = molecular target: Dickkopf-related protein 1 (Homo sapiens) (UniProt O94907); assay: DKK1 binders on small-molecule microarrays, primary screen, biochemical, small-molecule microarray, 635 nm fluorescence scan (AID 1106); settings: DKK1 binding, higher = more signal;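 further: score merges emission near 667 nm with signal to noise over three replicate slides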
[20] = tested on: Inhibin beta A chain (activin A); assay: INHBA (activin A) binders on microarrays, primary screen, biochemical, small-molecule microarray, 635 nm fluorescence scan (AID 1107); settings: small-molecule microarray binding, higher = more signal;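 further: mouse activin A protein probed at 4.33 µg/mL on printed slides; score merges bound-protein fluorescence near 667 nm with spot signal-to-noise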

Follistatin-related protein 3 (Homo sapiens), sequence (O95633 whole entry, looked up): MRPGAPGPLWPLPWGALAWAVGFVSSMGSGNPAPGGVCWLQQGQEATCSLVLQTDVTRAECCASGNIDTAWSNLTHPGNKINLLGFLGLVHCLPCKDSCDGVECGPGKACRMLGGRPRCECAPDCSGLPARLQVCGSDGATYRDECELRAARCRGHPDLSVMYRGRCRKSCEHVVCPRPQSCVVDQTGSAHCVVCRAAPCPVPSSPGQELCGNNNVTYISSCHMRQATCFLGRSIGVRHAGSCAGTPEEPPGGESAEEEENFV
Fibroblast growth factor 10 (Homo sapiens), sequence (O15520 whole entry, looked up): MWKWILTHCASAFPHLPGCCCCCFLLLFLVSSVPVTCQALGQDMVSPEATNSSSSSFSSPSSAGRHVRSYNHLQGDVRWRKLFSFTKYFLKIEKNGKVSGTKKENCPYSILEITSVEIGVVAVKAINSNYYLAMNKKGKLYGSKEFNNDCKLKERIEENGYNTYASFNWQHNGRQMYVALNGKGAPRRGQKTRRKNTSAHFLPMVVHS
Torsin-1A-interacting protein 2 (Homo sapiens), sequence (Q8NFQ8 whole entry, looked up): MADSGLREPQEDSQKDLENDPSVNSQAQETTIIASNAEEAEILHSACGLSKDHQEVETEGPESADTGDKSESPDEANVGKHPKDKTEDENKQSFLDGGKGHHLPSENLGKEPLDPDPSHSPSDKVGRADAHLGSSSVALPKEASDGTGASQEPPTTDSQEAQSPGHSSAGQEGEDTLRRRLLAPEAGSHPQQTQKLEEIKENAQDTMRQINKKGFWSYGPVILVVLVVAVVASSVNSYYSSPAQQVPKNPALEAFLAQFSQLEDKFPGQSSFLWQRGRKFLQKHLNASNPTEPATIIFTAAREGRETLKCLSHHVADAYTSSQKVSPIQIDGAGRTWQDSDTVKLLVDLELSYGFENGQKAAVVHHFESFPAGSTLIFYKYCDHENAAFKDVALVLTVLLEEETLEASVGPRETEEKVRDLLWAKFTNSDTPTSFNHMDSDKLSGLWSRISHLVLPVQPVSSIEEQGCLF
Epidermal growth factor receptor (Homo sapiens), sequence (P00533 whole entry, looked up): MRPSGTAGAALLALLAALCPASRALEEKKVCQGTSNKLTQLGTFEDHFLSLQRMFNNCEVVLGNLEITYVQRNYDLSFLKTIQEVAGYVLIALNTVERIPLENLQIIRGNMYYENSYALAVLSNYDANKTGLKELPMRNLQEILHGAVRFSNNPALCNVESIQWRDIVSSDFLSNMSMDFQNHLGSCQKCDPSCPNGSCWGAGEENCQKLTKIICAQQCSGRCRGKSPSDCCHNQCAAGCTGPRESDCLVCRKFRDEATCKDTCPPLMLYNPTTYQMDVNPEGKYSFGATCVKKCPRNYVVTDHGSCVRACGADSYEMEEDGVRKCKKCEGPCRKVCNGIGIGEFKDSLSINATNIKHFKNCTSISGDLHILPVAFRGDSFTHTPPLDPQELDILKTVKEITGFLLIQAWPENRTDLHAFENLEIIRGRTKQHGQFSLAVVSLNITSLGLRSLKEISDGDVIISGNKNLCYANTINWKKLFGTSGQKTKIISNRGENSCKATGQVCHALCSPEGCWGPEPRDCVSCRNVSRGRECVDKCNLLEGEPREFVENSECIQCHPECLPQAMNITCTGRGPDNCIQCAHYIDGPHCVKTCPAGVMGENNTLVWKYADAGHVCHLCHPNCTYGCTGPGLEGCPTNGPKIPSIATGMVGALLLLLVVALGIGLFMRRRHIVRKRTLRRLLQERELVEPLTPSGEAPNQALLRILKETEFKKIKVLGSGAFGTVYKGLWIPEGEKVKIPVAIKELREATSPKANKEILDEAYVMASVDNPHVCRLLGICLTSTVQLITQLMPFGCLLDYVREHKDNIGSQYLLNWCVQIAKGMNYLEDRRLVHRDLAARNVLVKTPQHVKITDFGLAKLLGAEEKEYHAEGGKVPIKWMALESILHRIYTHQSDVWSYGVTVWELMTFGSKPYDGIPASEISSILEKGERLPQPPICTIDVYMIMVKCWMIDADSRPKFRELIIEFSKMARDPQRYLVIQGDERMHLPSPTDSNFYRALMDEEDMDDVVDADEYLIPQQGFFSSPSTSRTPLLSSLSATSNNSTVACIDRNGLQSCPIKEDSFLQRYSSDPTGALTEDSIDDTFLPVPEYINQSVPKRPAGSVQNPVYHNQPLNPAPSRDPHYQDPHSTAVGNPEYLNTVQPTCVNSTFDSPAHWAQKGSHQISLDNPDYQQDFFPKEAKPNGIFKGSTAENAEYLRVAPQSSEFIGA
Dickkopf-related protein 1 (Homo sapiens), sequence (O94907 whole entry, looked up): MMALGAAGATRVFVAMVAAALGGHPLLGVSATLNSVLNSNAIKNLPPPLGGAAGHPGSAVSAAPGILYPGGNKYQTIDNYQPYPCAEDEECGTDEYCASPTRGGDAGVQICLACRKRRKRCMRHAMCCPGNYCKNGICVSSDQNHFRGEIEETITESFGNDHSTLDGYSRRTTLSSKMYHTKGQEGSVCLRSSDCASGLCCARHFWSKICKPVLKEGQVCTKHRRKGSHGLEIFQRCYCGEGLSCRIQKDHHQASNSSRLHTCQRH
Neurogenic locus notch homolog protein 3 (Homo sapiens), sequence (Q9UM47 whole entry, looked up): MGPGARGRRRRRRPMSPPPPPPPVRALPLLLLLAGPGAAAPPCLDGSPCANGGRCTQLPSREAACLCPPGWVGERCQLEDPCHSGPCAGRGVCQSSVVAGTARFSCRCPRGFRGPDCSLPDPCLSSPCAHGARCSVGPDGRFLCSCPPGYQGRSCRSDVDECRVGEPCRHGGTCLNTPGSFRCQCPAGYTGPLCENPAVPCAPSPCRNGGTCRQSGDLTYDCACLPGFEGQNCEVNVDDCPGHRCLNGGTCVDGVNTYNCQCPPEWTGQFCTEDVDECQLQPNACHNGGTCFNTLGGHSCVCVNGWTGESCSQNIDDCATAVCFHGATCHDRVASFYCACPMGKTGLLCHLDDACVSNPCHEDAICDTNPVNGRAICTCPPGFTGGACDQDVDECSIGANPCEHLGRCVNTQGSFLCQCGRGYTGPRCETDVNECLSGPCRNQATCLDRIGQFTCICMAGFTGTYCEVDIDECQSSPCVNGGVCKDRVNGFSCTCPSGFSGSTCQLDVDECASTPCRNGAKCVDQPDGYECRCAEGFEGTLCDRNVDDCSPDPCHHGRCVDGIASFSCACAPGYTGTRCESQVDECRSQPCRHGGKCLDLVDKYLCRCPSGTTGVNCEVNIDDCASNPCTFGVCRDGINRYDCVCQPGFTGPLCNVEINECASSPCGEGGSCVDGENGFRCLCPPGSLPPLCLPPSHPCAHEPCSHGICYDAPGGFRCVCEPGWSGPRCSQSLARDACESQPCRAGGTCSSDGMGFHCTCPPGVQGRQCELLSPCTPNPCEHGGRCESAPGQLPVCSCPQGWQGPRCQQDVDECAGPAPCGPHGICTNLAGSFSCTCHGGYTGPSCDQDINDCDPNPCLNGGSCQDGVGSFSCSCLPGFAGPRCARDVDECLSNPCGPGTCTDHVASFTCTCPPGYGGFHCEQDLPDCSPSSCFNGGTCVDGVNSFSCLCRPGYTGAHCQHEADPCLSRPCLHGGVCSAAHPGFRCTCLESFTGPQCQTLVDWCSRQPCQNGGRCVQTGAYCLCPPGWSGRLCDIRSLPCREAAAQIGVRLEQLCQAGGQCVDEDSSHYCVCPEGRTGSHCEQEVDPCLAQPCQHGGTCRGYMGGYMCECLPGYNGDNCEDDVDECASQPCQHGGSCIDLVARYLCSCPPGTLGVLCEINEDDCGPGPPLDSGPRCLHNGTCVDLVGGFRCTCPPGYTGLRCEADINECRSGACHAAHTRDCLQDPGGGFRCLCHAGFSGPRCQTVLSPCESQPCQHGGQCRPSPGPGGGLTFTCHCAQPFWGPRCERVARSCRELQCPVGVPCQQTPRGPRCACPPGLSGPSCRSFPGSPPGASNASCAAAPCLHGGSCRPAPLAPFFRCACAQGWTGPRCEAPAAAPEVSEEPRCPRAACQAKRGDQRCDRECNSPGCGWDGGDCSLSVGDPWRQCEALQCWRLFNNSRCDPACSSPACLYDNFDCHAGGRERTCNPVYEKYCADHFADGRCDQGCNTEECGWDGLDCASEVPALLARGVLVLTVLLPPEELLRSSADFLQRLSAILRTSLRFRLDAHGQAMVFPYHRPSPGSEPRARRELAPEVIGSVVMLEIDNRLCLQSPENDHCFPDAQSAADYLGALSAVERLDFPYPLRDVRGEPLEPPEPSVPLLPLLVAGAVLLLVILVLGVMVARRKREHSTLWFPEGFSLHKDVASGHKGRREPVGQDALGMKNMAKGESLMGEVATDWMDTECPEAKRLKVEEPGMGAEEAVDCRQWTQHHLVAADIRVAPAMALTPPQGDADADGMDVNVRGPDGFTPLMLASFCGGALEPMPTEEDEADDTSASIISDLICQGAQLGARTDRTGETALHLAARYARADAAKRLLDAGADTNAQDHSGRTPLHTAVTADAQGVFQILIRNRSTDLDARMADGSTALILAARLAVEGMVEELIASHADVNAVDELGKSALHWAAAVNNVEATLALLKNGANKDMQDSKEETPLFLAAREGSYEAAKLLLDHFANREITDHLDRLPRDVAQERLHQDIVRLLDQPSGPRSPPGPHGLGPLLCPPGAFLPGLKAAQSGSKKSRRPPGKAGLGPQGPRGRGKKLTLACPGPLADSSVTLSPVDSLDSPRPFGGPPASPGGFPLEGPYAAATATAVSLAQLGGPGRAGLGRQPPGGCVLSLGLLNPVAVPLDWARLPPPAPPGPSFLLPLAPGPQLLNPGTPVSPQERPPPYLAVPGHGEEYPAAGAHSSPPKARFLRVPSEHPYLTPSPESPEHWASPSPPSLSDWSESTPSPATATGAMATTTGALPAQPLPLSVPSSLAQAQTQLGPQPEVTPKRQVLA

SMILES	composite z-score [1]	z-score [2]	z-score [3]	z-score [4]	composite z-score [5]	z-score [6]	composite z-score [7]	composite z-score [8]	composite z-score [9]	composite z-score [10]	composite z-score [11]	composite z-score [12]	composite z-score [13]	z-score [14]	composite z-score [15]	composite z-score [16]	composite z-score [17]	composite z-score [18]	composite z-score [19]	composite z-score [20]
CN1C(=O)[C@]2(Cc3ccccc3)N=C(c3ccc(OCCCO)cc3)O[C@@H]2c2ccccc21	1.55	-0.112 (inactive)	-3.36 (inactive)	2.26 (inactive)	3.14	-0.538 (inactive)	-0.0354	1.34	0.845	0.0492	1.19	0.566	0.913	-1.18 (inactive)	1.33	1.28	0.367	0.459	0.505	1.14
CCOC(=O)C[C@H]1[C@H](OC(=O)Cc2ccc3c(c2)OCO3)[C@@H](NC(=O)c2ccc(-c3ccccc3)cc2)c2cc(OCCCO)ccc2N1C(=O)Cc1ccc(OC)cc1	0.81	-1.32 (inactive)	-1.09 (inactive)	0.105 (inactive)	0.826	1.09 (inactive)	0.0163	0.185	0.921	0.0881	0.489	0.55	0.456	-2.01 (inactive)	0.463	0.116	-0.0154	0.543	-0.0143	0.0884
COc1ccc([Si](C)(C)[C@H]2[C@H](CCO)O[C@@]3(C(=O)N(C)c4c(Br)cc(C)cc43)[C@@H]2C)cc1	1.49	0.117 (inactive)	-2.89 (inactive)	34 (active)	1.04	0.714 (inactive)	-0.1	0.76	1.1	-0.0627	0.717	-0.0044	0.202	4.6 (inactive)	0.333	0.223	0.127	0.4	0.0138	0.449
COCCCNC(=O)[C@@]1(Cc2ccccc2N=[N+]=[N-])N=C(c2ccc(OCCCO)cc2)O[C@H]1c1ccccc1N=[N+]=[N-]	1.56	0.253 (inactive)	-0.143 (inactive)	2.01 (inactive)	3.27	-0.27 (inactive)	0.23	0.0556	1.1	0.0507	1.34	1.04	1.25	1.87 (inactive)	0.935	0.82	0.372	0.937	-0.138	0.797
COc1ccc(CCNC(=O)[C@@]2(Sc3ccc(C)cc3)CC(=O)N(C3CCCCC3)[C@@H]2c2ccc(CO)cc2I)cc1	1.42	-1.11 (inactive)	0.0408 (inactive)	0.766 (inactive)	2.71	-0.0209 (inactive)	-0.0823	0.53	1.1	0.0414	1.09	-0.0662	0.44	0.451 (inactive)	0.724	0.974	0.0902	1.03	0.0743	0.327
O=C(O)[C@@]1(CCS(=O)(=O)c2ccccc2)COC(c2ccc(OCCCO)cc2)=N1	-0.16	0.608 (inactive)	-2.3 (inactive)	-0.717 (inactive)	2.76	-0.16 (inactive)	0.188	-0.754	-0.395	-0.0828	0.6	0.458	1.05	0.733 (inactive)	0.0185	-0.62	-0.939	-0.928	-1.17	1.19
C=CCOC(=O)[C@H]1[C@@H]2C(=O)O[C@@H](c3ccccc3)[C@@H](c3ccccc3)N2[C@@H](c2ccc(OCCOC(=O)[C@@H]3C[C@@H]4C(=O)N5CCC[C@H]5C(=O)N4[C@@H]3c3cccc(OCCO)c3)cc2)[C@]12C(=O)Nc1ccccc12	1.53	1.06 (inactive)	0.983 (inactive)	2.72 (inactive)	2.64	0.0706 (inactive)	0.108	0.98	1.13	0.0617	1.19	-0.0198	0.0715	-0.978 (inactive)	1.12	1.31	0.5	0.895	0.651	0.563
Cc1ccc(S[C@]2(C(=O)NCC(C)C)CC(=O)N(Cc3cc(C(F)(F)F)cc(C(F)(F)F)c3)[C@@H]2c2ccc(CO)cc2I)cc1	0.714	-1.79 (inactive)	-1.94 (inactive)	0.651 (inactive)	0.736	-0.161 (inactive)	0.31	-2.5	-0.332	-0.0824	-0.313	0.75	1.39	-0.0957 (inactive)	-0.755	-1.16	-1.78	-0.615	-2.14	0.923
[N-]=[N+]=NCc1ccccc1[C@H]1OC(c2ccc(OCCCO)cc2)=N[C@@]1(Cc1ccccc1)C(=O)NCc1ccccc1	1.48	-1.9 (inactive)	-0.0354 (inactive)	6.58 (inactive)	2.86	0.84 (inactive)	0.151	0.177	1.12	0.411	0.173	0.646	0.894	1.09 (inactive)	0.672	1.27	0.169	0.231	-0.238	-0.151
CCCCCN1CC=CC23O[C@@H]4/C=C\CCCOC(=O)C4[C@H]2C(=O)N(C(CO)C(C)C)[C@@H]3C1=O (stereo not given in full)	0.0207	-0.215 (inactive)	-0.84 (inactive)	-0.809 (inactive)	0.868	1.65 (inactive)	-0.124	0.0296	0.243	-0.201	1.24	-0.248	-0.0212	-0.455 (inactive)	0.0758	-0.949	-0.637	-0.188	-0.148	1.05
COCC(=C=CC[C@@H](O)c1ccccc1OCCO)C[C@@H](O)c1cc(Cl)cc(Cl)c1O	1.53	0.157 (inactive)	-0.563 (inactive)	0.0403 (inactive)	2.13	0.0142 (inactive)	-0.053	1.42	1.07	-0.0353	0.781	-0.174	-0.607	-0.458 (inactive)	1.23	1.28	0.334	1.23	0.317	0.495
CCCC=C(CCC)[C@@H](NC(=O)Oc1ccc(F)cc1)c1ccc(C(=O)OC)cc1	0.598	0.876 (inactive)	1.99 (inactive)	2.32 (inactive)	3	-0.211 (inactive)	0.212	-0.149	0.775	0.601	0.217	0.346	0.893	-1.86 (inactive)	0.441	-0.102	0.267	0.495	-0.284	0.602
O=C1NC(=O)C2C1C=CC(C(O)c1cccc3ccccc13)N2Nc1ccccn1 (stereo not given)	0.246	0.143 (inactive)	1.14 (inactive)	-0.207 (inactive)	1.37	0.213 (inactive)	0.127	-0.321	-0.198	-0.0766	0.621	0.103	0.15	1.03 (inactive)	0.522	0.233	0.688	0.857	0.31	0.924
COc1ccc([C@H]2OC[C@@H]3CC4(CC=CC4)C(=O)N32)cc1	1.08	-0.205 (inactive)	0.0197 (inactive)	-0.451 (inactive)	1.24	-0.472 (inactive)	-0.0171	1.08	0.527	0.0376	0.165	-0.231	-0.147	-0.297 (inactive)	0.93	0.784	1.04	1.31	1.42	1.25
COC(=O)[C@@]1(Cc2ccc(F)cc2)[C@H]2c3cc(C(=O)N4CCCC4)n(Cc4ccc(C)o4)c3C[C@H]2CN1C(=O)c1ccccc1	0.812	-0.849 (inactive)	-0.0545 (inactive)	0.0836 (inactive)	2.88	-0.673 (inactive)	0.381	1.2	0.556	0.277	1.55	0.72	1.02	3.29 (inactive)	1.08	0.899	0.0358	0.596	-0.177	0.87
C=CCN1C(=O)[C@]2(O[C@H](CCO)[C@@H]([Si](C)(C)c3ccc(OC)cc3)[C@@H]2C)c2cc(N3C(=O)c4cccc5cccc3c45)ccc21	1.46	3.36 (inactive)	2.8 (inactive)	36.8 (active)	2.01	0.577 (inactive)	-0.172	1.69	1.07	-0.137	1.18	0.0458	0.151	-2.45 (inactive)	0.446	0.398	-0.0841	0.286	-0.255	0.552
COCCOC(=O)N1C(=O)[C@@]2(c3cc(C#CCCO)ccc31)[C@H](c1ccc(OCCO)cc1)N1[C@H](c3ccccc3)[C@H](c3ccccc3)OC(=O)[C@H]1[C@@H]2C(=O)N1CCN(c2ncccn2)CC1	1.55	-0.01 (inactive)	0.342 (inactive)	2.94 (inactive)	2.42	-0.0542 (inactive)	-0.123	1.23	1.06	-0.0066	0.732	-0.104	0.27	0.319 (inactive)	1.03	1.31	0.629	1.39	0.783	0.845
COCCOC(=O)N1C(=O)[C@@]2(c3cc(C#CC4=CCCCC4)ccc31)[C@H](C(=O)Nc1nc3ccccc3s1)[C@H]1C(=O)O[C@H](c3ccccc3)[C@H](c3ccccc3)N1[C@@H]2c1ccccc1OCCO	1.55	1.25 (inactive)	0.812 (inactive)	3.25 (inactive)	2.15	0.859 (inactive)	0.255	0.883	1.07	0.411	0.966	0.756	0.4	-0.823 (inactive)	1.33	1.29	0.765	1.41	0.785	1.3
O=C1C2C=CC(C(O)C(c3ccccc3)c3ccccc3)N(n3cnnc3)C2C(=O)N1Cc1ccccc1 (stereo not given)	1.44	-0.743 (inactive)	-0.615 (inactive)	-0.771 (inactive)	3.25	-1.21 (inactive)	-0.109	0.531	1.1	-0.167	0.55	-0.0184	0.571	0.00252 (inactive)	1.25	1.07	-1.18	0.439	1.24	0.581
